We go through 35 compounds from PubChem BioAssay (Tox21).

Results filed as inconclusive are left out. Where a call stands in place of a potency, no number is given. Some compounds were tested as several samples or in several runs, with calls that do not always agree. The source made the active and inactive calls. Unless noted, calls come from the whole dose curve; as a rule, active = well fitted curve in the direction sought with a large enough effect in the repeat runs; inconclusive = weak or mixed curves; inactive = no such curve, though single readings can be large; an effect the other way counts as inactive or inconclusive.

Sequence of Progesterone receptor (Homo sapiens) (P06401 whole entry, looked up): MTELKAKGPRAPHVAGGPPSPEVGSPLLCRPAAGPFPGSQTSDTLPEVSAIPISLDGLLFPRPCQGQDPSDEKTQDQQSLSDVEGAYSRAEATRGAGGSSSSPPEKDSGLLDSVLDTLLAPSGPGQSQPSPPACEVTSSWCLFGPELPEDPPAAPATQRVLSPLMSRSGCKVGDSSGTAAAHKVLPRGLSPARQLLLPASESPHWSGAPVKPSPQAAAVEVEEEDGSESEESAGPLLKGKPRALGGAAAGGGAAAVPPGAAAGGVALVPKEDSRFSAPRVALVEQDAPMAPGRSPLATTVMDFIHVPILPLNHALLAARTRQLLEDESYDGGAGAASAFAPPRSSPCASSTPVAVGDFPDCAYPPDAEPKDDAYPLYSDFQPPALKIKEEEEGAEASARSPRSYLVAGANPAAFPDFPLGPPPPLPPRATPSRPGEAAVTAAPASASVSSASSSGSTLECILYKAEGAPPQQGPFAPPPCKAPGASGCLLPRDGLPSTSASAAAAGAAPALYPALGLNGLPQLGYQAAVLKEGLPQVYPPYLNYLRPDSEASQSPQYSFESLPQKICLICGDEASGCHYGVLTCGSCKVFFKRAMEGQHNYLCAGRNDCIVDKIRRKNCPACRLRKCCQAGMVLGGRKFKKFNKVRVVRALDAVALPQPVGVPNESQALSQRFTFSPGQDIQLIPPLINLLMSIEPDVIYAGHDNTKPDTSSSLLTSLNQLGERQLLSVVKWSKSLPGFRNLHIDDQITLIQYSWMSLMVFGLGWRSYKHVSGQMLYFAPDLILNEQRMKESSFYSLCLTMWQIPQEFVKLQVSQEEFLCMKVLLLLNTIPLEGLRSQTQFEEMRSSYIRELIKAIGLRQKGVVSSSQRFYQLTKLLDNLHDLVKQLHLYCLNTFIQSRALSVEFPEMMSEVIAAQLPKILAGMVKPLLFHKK

One assay deals with Progesterone receptor (Homo sapiens) (UniProt P06401). As to the kind of experiment: qHTS assay to identify small molecule antagonists of the progesterone receptor (PR) signaling pathway (AID 1346795; active = well fitted inhibition curve with a large enough effect in the signal ratio in the repeat runs, not every such curve was filed as active; the % refers to the signal ratio; note: potency is the fitted concentration of half-maximal effect). Conditions: PR-UAS-bla HEK293T, beta-lactamase FRET ratio, 16 h; series mostly up to 92.4 µM. A digest of the protocol:
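Stimulus R5020 at 1 nM final; cells HEK293T PR-UAS-bla; medium with 2% charcoal-stripped FBS; compound exposure 16 hr at 37C, 5% CO2; detection by FRET beta-lactamase substrate, 2 hr, room temperature.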
(In general: In qHTS, concentration-response curves come from the screen itself.)
As to `CCC1(c2ccccc2)C(=O)N(COC)C(=O)N(COC)C1=O`, the Potency entry is “inactive”.
On the same count and under the same terms, to `CC[C@@H](CO)NC(=O)[C@@H]1C=C2c3cccc4[nH]cc(c34)C[C@H]2N(C)C1` belongs “inactive”; to `Cc1ccc(S(=O)(=O)N[C@@H](CCCCN)C(=O)CCl)cc1`, “inactive”; to `COC(=O)[C@@H](N)CCCN/C(N)=N/[N+](=O)[O-]`, “inactive”.
For `C=CC=O`, the Potency entry is “inactive”.
On to `CC(C)(C)NC[C@H](O)c1ccc(O)cc1Cl`, for which the Potency entry is “inactive”.
Same read-out and setting: then `O=P(O)(O)c1ccccc1`, with “inactive”; and `COc1cccc(C=O)c1`, with “inactive”.
Same read-out and setting: to `COc1ccccc1OC` belongs “inactive”; to `N[C@@H]1C[C@H]1c1ccccc1`, “inactive”.
For `CN(C)C(=O)Oc1cc(OC(=O)N(C)C)cc(C(O)CNC(C)(C)C)c1` (stereo not given), the Potency result was “inactive”.
On the same count and under the same terms, to `ClCCCCCCCl` belongs “inactive”; to `CCN(CCO)CCO`, “inactive”; to `Nc1c(Cl)c(F)nc(OCC(=O)O)c1Cl`, “inactive”.
Same read-out and setting: then `CCCCCCCC(=O)Cl`, with “inactive”; and `ClC1=C(Cl)C2(Cl)C(CBr)CC1(Cl)C2(Cl)Cl` (stereo not given), with “inactive”.
In the case of `CCCCCCC1CCOC1=O` (stereo not given), the Potency entry is “inactive”.
Take `CCCCS(=O)(=O)Cl`: the Potency result was “inactive”.
On the same count and under the same terms, to `CC(=O)CN(CC(C)=O)N=O` belongs “inactive”.
Still for that read-out and setting: then `CCOP(=O)(CN(CCO)CCO)OCC`, with “inactive”.
For the compound `O=C(Cl)OCc1ccccc1`, the Potency result was “inactive”.
The same measure, in the same setting: then `CNC(=O)NC(O)C(Cl)(Cl)Cl` (stereo not given), with “inactive”; and `CCC1(c2ccccc2)CCC(=O)NC1=O` (stereo not given), with “inactive”; and `CCC(C)C(C)(COC(N)=O)COC(N)=O` (stereo not given), with “inactive”.
On the same count and under the same terms, to `ClCCN1CCCC1` belongs “inactive”; to `CC(Cl)(Cl)Cl`, “inactive”; to `CC(C)N(Cc1ccccc1)C(=O)C(C)(C)C`, “inactive”.
Same read-out and setting: to `CC#Cc1cc(C)nc(Nc2ccccc2)n1` belongs 24.3 µM (active); to `CCc1ccc(C2CCNCC2)cc1`, “inactive”; to `CS(=O)(=O)c1ccc(C(=O)C2C(=O)CCCC2=O)c(Cl)c1COCC(F)(F)F`, “inactive”.
`C(COCC1CO1)OCC1CO1` (stereo not given): the Potency entry is “inactive”.
The same measure, in the same setting: to `NCC1(CC(=O)O)CCCCC1` belongs “inactive”; to `CC(O)CCl` (stereo not given), “inactive”.
Still for that read-out and setting: to `CCOP(=S)(OCC)SCCl` belongs “inactive”; to `CC(Cc1ccccc1)NCCCCl` (stereo not given), “inactive”.

System in the next assay: not listed separately
Kind of assay: qHTS assay to identify small molecule antagonists of the progesterone receptor (PR) signaling pathway - cell viability counter screen (AID 1346798). Note: nearly all actives have a fitted effect of over 50% in size. The note with it: PR-UAS-bla HEK293T viability, CellTiter-Glo luminescence, 16 h; series mostly up to 92.4 µM. A digest of the protocol: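 In the same plates used for the beta-lactamase readout, cell viability of compound- and R5020-treated PR-UAS-bla HEK293T cells (16 hr, 37C) was assessed by CellTiter-Glo luminescence.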
Take `CCC1(c2ccccc2)C(=O)N(COC)C(=O)N(COC)C1=O`: the Potency entry was “inactive”.
Regarding `CC[C@@H](CO)NC(=O)[C@@H]1C=C2c3cccc4[nH]cc(c34)C[C@H]2N(C)C1`, the Potency result was “inactive”.
Same read-out and setting: to `Cc1ccc(S(=O)(=O)N[C@@H](CCCCN)C(=O)CCl)cc1` belongs “inactive”; to `CC(C)(C)NC[C@H](O)c1ccc(O)cc1Cl`, “inactive”; to `CCN(CCO)CCO`, “inactive”.
`Nc1c(Cl)c(F)nc(OCC(=O)O)c1Cl`: the Potency entry was “inactive”.
Take `CCCCCCCC(=O)Cl`: the Potency entry is “inactive”.
In the case of `CCCCCCC1CCOC1=O` (stereo not given), the Potency entry is “inactive”.
With `CCOP(=O)(CN(CCO)CCO)OCC`, the Potency result is “inactive”.
In the case of `O=C(Cl)OCc1ccccc1`, the Potency result was “inactive”.
Turning to `CCC1(c2ccccc2)CCC(=O)NC1=O` (stereo not given), the Potency entry is “inactive”.
In the case of `ClCCN1CCCC1`, the Potency result is “inactive”.
Still for that read-out and setting: then `CC(Cl)(Cl)Cl`, with “inactive”; and `CC(C)N(Cc1ccccc1)C(=O)C(C)(C)C`, with “inactive”; and `CC#Cc1cc(C)nc(Nc2ccccc2)n1`, with “inactive”.
Regarding `CCOP(=S)(OCC)SCCl`, the Potency entry was “inactive”.
On the same count and under the same terms, then `CC(Cc1ccccc1)NCCCCl` (stereo not given), with “inactive”.

System in another assay: not listed separately
Kind of assay: qHTS assay to identify small molecule agonists of the progesterone receptor (PR) signaling pathway - cell viability counter screen (AID 1346799; calls by dose curve; note: nearly all actives have a fitted effect of over 45% in size; note: potency is the fitted concentration of half-maximal effect). The note with it: PR-UAS-bla HEK293T viability, CellTiter-Glo luminescence, 16 h; series mostly up to 92.4 µM. The procedure, abridged:
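Multiplexed viability read: CellTiter-Glo luminescence, 30 min RT, following LiveBLAzer FRET measurement on PR-UAS-bla HEK293T cells exposed to compounds 16 hr.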
`CCC1(c2ccccc2)C(=O)N(COC)C(=O)N(COC)C1=O`: the Potency entry is “inactive”.
Same read-out and setting: then `COC(=O)[C@@H](N)CCCN/C(N)=N/[N+](=O)[O-]`, with “inactive”; and `C=CC=O`, with “inactive”.
For `CC(C)(C)NC[C@H](O)c1ccc(O)cc1Cl`, the Potency entry is “inactive”.
The same measure, in the same setting: then `O=P(O)(O)c1ccccc1`, with “inactive”; and `COc1cccc(C=O)c1`, with “inactive”; and `COc1ccccc1OC`, with “inactive”.
On the same count and under the same terms, to `N[C@@H]1C[C@H]1c1ccccc1` belongs “inactive”.
Consider `CN(C)C(=O)Oc1cc(OC(=O)N(C)C)cc(C(O)CNC(C)(C)C)c1` (stereo not given), for which the Potency entry was “inactive”.
With `ClCCCCCCCl`, the Potency entry was “inactive”.
Same read-out and setting: then `CCN(CCO)CCO`, with “inactive”; and `CCCCCCCC(=O)Cl`, with “inactive”.
For `ClC1=C(Cl)C2(Cl)C(CBr)CC1(Cl)C2(Cl)Cl` (stereo not given), the Potency is 68.6 µM (active) and inactive.
The same measure, in the same setting: to `CCCCCCC1CCOC1=O` (stereo not given) belongs “inactive”; to `CCCCS(=O)(=O)Cl`, “inactive”; to `CC(=O)CN(CC(C)=O)N=O`, “inactive”.
Still for that read-out and setting: then `CCOP(=O)(CN(CCO)CCO)OCC`, with “inactive”; and `O=C(Cl)OCc1ccccc1`, with “inactive”.
The same measure, in the same setting: to `CNC(=O)NC(O)C(Cl)(Cl)Cl` (stereo not given) belongs “inactive”.
For `CCC1(c2ccccc2)CCC(=O)NC1=O` (stereo not given), the Potency entry is “inactive”.
The same measure, in the same setting: then `CCC(C)C(C)(COC(N)=O)COC(N)=O` (stereo not given), with “inactive”.
The same measure, in the same setting: then `CC(Cl)(Cl)Cl`, with “inactive”; and `CS(=O)(=O)c1ccc(C(=O)C2C(=O)CCCC2=O)c(Cl)c1COCC(F)(F)F`, with “inactive”; and `C(COCC1CO1)OCC1CO1` (stereo not given), with “inactive”.
The same measure, in the same setting: then `NCC1(CC(=O)O)CCCCC1`, with “inactive”.
Turning to `CC(O)CCl` (stereo not given), the Potency result was “inactive”.
On the same count and under the same terms, to `CCOP(=S)(OCC)SCCl` belongs “inactive”; to `CC(Cc1ccccc1)NCCCCl` (stereo not given), “inactive”.

System in a further assay: not listed separately
Kind of assay: qHTS assay to identify small molecule antagonists of the TGF-beta/Smad signaling pathway - cell viability counter screen (AID 1346824). Note: nearly all actives have a fitted effect of over 50% in size. The note with it: SBE-bla HEK293T viability, CellTiter-Glo luminescence; series mostly up to 76.8 µM. The procedure, abridged: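 SBE-bla HEK 293T cells were plated overnight at 37 C, then given compounds in DMSO plus TGF-beta1 (added as 0.25 ng/mL solution) for 5 hr. After the bla read, CellTiter-Glo was added to the same wells and luminescence read after 30 min at room temperature.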
For the compound `CC[C@@H](CO)NC(=O)[C@@H]1C=C2c3cccc4[nH]cc(c34)C[C@H]2N(C)C1`, the compound was called inactive.
Still for that read-out and setting: to `Cc1ccc(S(=O)(=O)N[C@@H](CCCCN)C(=O)CCl)cc1` belongs “inactive”; to `COC(=O)[C@@H](N)CCCN/C(N)=N/[N+](=O)[O-]`, “inactive”; to `C=CC=O`, “inactive”.
For `COc1ccccc1OC`, the call was inactive.
Turning to `N[C@@H]1C[C@H]1c1ccccc1`, the compound was called inactive.
As to `CCN(CCO)CCO`, the compound was classed as inactive.
`Nc1c(Cl)c(F)nc(OCC(=O)O)c1Cl`: the compound was called inactive.
Same read-out and setting: to `ClC1=C(Cl)C2(Cl)C(CBr)CC1(Cl)C2(Cl)Cl` (stereo not given) belongs “inactive”; to `CCCCS(=O)(=O)Cl`, “inactive”.
Turning to `CC(=O)CN(CC(C)=O)N=O`, the compound was called inactive.
Still for that read-out and setting: to `CNC(=O)NC(O)C(Cl)(Cl)Cl` (stereo not given) belongs “inactive”.
On the same count and under the same terms, to `CC(Cl)(Cl)Cl` belongs “inactive”; to `CC(C)N(Cc1ccccc1)C(=O)C(C)(C)C`, “inactive”.
Still for that read-out and setting: to `CC#Cc1cc(C)nc(Nc2ccccc2)n1` belongs “inactive”.
Consider `CCc1ccc(C2CCNCC2)cc1`, for which the outcome was inactive.
The same measure, in the same setting: to `CS(=O)(=O)c1ccc(C(=O)C2C(=O)CCCC2=O)c(Cl)c1COCC(F)(F)F` belongs “inactive”.
Consider `NCC1(CC(=O)O)CCCCC1`, for which the outcome was inactive.
Still for that read-out and setting: then `CC(O)CCl` (stereo not given), with “inactive”.
Same read-out and setting: then `CC(Cc1ccccc1)NCCCCl` (stereo not given), with “inactive”.
